Screening results (PubChem)
Compounds with a hit are over-represented: about 31% of the library has one in this group of screens.
CYP2C19 inh = human CYP2C19 inhibition | P33261 | CYP2C19 Supersomes, luciferin-H EGE luminescence, 30 min | inhibition, % at 5 µM | 96,000 compounds, 21% hits | AID 778;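 active = CYP2C19 inhibition above a set limit at 5 µM in the primary screen, cut at about 50% in these data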;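 note: plate controls were negative control wells for no effect and 2.5 mM tranylcypromine positive control for full effect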
Target sequence (P33261 whole entry, looked up): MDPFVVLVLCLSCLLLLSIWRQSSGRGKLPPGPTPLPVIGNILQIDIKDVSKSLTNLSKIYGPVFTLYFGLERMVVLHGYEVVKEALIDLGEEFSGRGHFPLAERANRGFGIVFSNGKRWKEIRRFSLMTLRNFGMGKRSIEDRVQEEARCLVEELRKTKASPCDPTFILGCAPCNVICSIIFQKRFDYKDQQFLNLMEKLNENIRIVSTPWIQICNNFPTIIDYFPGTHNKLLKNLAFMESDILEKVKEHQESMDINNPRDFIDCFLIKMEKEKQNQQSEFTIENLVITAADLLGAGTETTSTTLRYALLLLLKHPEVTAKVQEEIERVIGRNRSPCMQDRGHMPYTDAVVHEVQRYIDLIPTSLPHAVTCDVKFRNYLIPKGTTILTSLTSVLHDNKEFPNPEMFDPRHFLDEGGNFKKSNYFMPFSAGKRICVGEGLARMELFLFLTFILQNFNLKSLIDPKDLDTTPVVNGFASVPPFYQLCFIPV
CYP2C9 act = activators of human CYP2C9 | P11712 | recombinant CYP2C9, luciferin-H conversion, luminescence; active compounds read high; factor 1 = untreated enzyme, 0 = blocked | activation factor at 5 µM | 96,000 compounds, 1.4% hits | AID 1024;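 active = activation factor of 2 or more for CYP2C9 at a 5 µM dose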;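 note: 0 = sulfaphenazole-blocked wells and 1 = vehicle-only wells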
CYP2C9 inhib = blocks human cytochrome P450 2C9 | P11712 | CYP2C9 Supersomes, luciferin-H conversion, luminescence | inhibition, % at 5 µM | 96,000 compounds, 20% hits;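 active = blocking of liver enzyme CYP2C9 beyond about 50% at 5 µM, limit read from the data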
CYP2C19 activ = increases human CYP2C19 enzyme activity; 96,000 tested, under 10 active; recombinant CYP2C19, luciferin-H EGE luminescence; active compounds read high; 0 = fully inhibited enzyme, 1 = untreated enzyme; AID 1025; activation factor at 5 µM; P33261;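 active = activation factor of at least 2 at 5 µM in the primary screen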;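 note: 0 = wells with 2.5 mM tranylcypromine and 1 = vehicle-only wells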
* = called active by the depositor.

`CCn1c2ccccc2c2nnc(SCC(=O)N3CC(C)OC(C)C3)nc21` (stereo not drawn) gave CYP2C19 inh 22, CYP2C9 act 1.3, CYP2C9 inhib -33 and CYP2C19 activ 0.8.
COc1ccc(-n2c(COc3ccccc3)nnc2SCc2ccc(C#N)cc2)cc1 was read as CYP2C19 inh 96*, CYP2C9 act 0.1, CYP2C9 inhib 93* and CYP2C19 activ 0.
`CCCCn1c(SCC(=O)Nc2cc(C)[nH]n2)nc2ccsc2c1=O` gave CYP2C19 inh 28, CYP2C9 act 0.3, CYP2C9 inhib 72* and CYP2C19 activ 0.7.
`N#Cc1c(NC(=O)CSc2ncc(-c3ccccc3)n2CC2CCCO2)sc2c1CCCC2` (stereo not drawn) gave CYP2C19 inh 60*, CYP2C9 act 0.3, CYP2C9 inhib 73* and CYP2C19 activ 0.4.
For CCCCOCCCNS(=O)(=O)c1ccccc1 the results were CYP2C19 inh 44, CYP2C9 act 0.9, CYP2C9 inhib 13 and CYP2C19 activ 0.6.
Screening COc1ccc(N(C(=O)c2ccco2)S(=O)(=O)c2cc(OC)ccc2OC)cc1 returned CYP2C19 inh 25, CYP2C9 act 0.3, CYP2C9 inhib 72* and CYP2C19 activ 0.8.
For CCCCn1cc(C(=O)c2cc(Br)ccc2O)cc(C#N)c1=O the results were CYP2C19 inh 78*, CYP2C9 act 0.4, CYP2C9 inhib 59* and CYP2C19 activ 0.2.
Screening CC(=O)c1oc2ccccc2c1N returned CYP2C19 inh 12, CYP2C9 act 0.9, CYP2C9 inhib 6 and CYP2C19 activ 0.9.
Screening CC(=O)NC1(C(F)(F)F)C(=O)Nc2c1c(=O)[nH]c(=O)n2Cc1ccco1 (stereo not drawn) returned CYP2C19 inh -26, CYP2C9 act 1.2, CYP2C9 inhib -24 and CYP2C19 activ 1.3.
Screening CSc1ccc(-c2nnn(Cc3ccccn3)n2)cc1 returned CYP2C19 inh 67*, CYP2C9 act 0.7, CYP2C9 inhib 26 and CYP2C19 activ 0.3.
`O=C(NCc1ccco1)c1ccccc1NS(=O)(=O)c1cccs1` gave CYP2C19 inh 81*, CYP2C9 act 0.3, CYP2C9 inhib 72* and CYP2C19 activ 0.2.
`Cc1onc(-c2c(F)cccc2Cl)c1C(=O)NCCc1ccc(S(N)(=O)=O)cc1` gave CYP2C19 inh 28, CYP2C9 act 1.1, CYP2C9 inhib -7 and CYP2C19 activ 0.7.
For O=C(NCSc1ccnc(SCNC(=O)c2ccc(F)cc2)n1)c1ccc(F)cc1 the results were CYP2C19 inh 6, CYP2C9 act 0.9, CYP2C9 inhib 8 and CYP2C19 activ 0.9.
Screening Cc1nc(-c2ccc(NC(=O)C3CCCCC3)cc2)cs1 returned CYP2C19 inh 12, CYP2C9 act 1.1, CYP2C9 inhib -5 and CYP2C19 activ 0.9.
`O=C1CC(N2CCC(c3nc4ccccc4o3)CC2)C(=O)N1Cc1cccs1` (stereo not drawn) gave CYP2C19 inh 20, CYP2C9 act 0.8, CYP2C9 inhib 20 and CYP2C19 activ 0.8.
Screening COc1ccc(C2CC2/C(C)=N/OC(=O)c2cccs2)cc1 (stereo not drawn) returned CYP2C19 inh 62*, CYP2C9 act 0.3, CYP2C9 inhib 75* and CYP2C19 activ 0.4.
CC(Sc1nc(-c2ccccc2)cc(C(F)(F)F)n1)C(=O)NCc1ccco1 (stereo not drawn) was read as CYP2C19 inh -2, CYP2C9 act 1.6, CYP2C9 inhib -57 and CYP2C19 activ 1.
`COc1cc(CC(=O)Nc2ncc(C)s2)cc(OC)c1OC` gave CYP2C19 inh 73*, CYP2C9 act 0.5, CYP2C9 inhib 54* and CYP2C19 activ 0.3.
`COC(=O)c1cn(NC(=O)c2ccc3c(c2)OCO3)c(=O)c2ccccc12` gave CYP2C19 inh 3, CYP2C9 act 0.8, CYP2C9 inhib 15 and CYP2C19 activ 1.
`CC1CCC2(CC1)NC(=S)N(c1ccccc1)N2` (stereo not drawn) gave CYP2C19 inh 54*, CYP2C9 act 0.9, CYP2C9 inhib 9 and CYP2C19 activ 0.5.
Screening COc1ccccc1CNc1nc2nc(C)c(Cl)c(=O)n2[nH]1 returned CYP2C19 inh 2, CYP2C9 act 0.4, CYP2C9 inhib 61* and CYP2C19 activ 1.
Screening CCOC(=O)CN1C(=O)C(Sc2n[nH]c(-c3ccc(O)cc3)n2)CCc2ccccc21 (stereo not drawn) returned CYP2C19 inh 82*, CYP2C9 act 0.1, CYP2C9 inhib 94* and CYP2C19 activ 0.2.
`COc1ccc(S(=O)(=O)N(CC(=O)Nc2ccc3c(c2)OCO3)c2ccccc2OC)cc1` gave CYP2C19 inh 6, CYP2C9 act 0.3, CYP2C9 inhib 72* and CYP2C19 activ 0.9.
Screening CCSc1nc2ccccc2n1C(=O)c1ccc(S(=O)(=O)N2CCCCC2)cc1 returned CYP2C19 inh 19, CYP2C9 act 0.7, CYP2C9 inhib 26 and CYP2C19 activ 0.8.
For COc1ccc(Nc2nccc3c2nnn3C)cc1 the results were CYP2C19 inh 39, CYP2C9 act 0.9, CYP2C9 inhib 12 and CYP2C19 activ 0.6.
Screening CCCCn1c(=N)n(CC(O)COc2cccc(C)c2)c2ccccc21 (stereo not drawn) returned CYP2C19 inh 20, CYP2C9 act 1, CYP2C9 inhib 1 and CYP2C19 activ 0.8.
CCN(CC)S(=O)(=O)c1cccc(C(=O)Nc2cccc(C)c2)c1 was read as CYP2C19 inh 44, CYP2C9 act 0.7, CYP2C9 inhib 32 and CYP2C19 activ 0.6.
CCOc1ccc(NC(=O)N(CCC(C)C)C2CCN(C(C)=O)CC2)cc1 was read as CYP2C19 inh 6, CYP2C9 act 0.9, CYP2C9 inhib 10 and CYP2C19 activ 0.9.
`CC(C)(C)n1nnnc1C(c1ccc(Cl)cc1)N1CCCc2ccccc21` (stereo not drawn) gave CYP2C19 inh 84*, CYP2C9 act 0.2, CYP2C9 inhib 76* and CYP2C19 activ 0.2.
COc1ccc(CCN(C(=O)c2cccc(F)c2)C2CC(=O)N(c3ccc(OC)cc3)C2=O)cc1 (stereo not drawn) was read as CYP2C19 inh 67*, CYP2C9 act 0.5, CYP2C9 inhib 53* and CYP2C19 activ 0.3.
Screening Cn1nc([N+](=O)[O-])nc1Sc1nnc(-c2ccccc2)o1 returned CYP2C19 inh 19, CYP2C9 act 0.5, CYP2C9 inhib 52* and CYP2C19 activ 0.8.
Cc1ccc(NC(=O)CN(C)Cc2nc3ccccc3c(=O)[nH]2)c(Br)c1 was read as CYP2C19 inh 28, CYP2C9 act 0.3, CYP2C9 inhib 68* and CYP2C19 activ 0.7.
`Nc1ncnc2nc(Sc3ccc(Cl)cc3)[nH]c12` gave CYP2C19 inh 22, CYP2C9 act 0.7, CYP2C9 inhib 27 and CYP2C19 activ 0.8.
For O=c1nc2ccccc2c(NS(=O)(=O)c2ccccc2)n1-c1ccccc1 the results were CYP2C19 inh -14, CYP2C9 act 1.1, CYP2C9 inhib -6 and CYP2C19 activ 1.1.
O=C(c1ccc(Br)o1)N1CCN(c2ccccn2)CC1 was read as CYP2C19 inh 90*, CYP2C9 act 0.2, CYP2C9 inhib 77* and CYP2C19 activ 0.1.
For Nc1cc(=O)[nH]c(SCc2nc3ccccc3n2Cc2ccccc2)n1 the results were CYP2C19 inh 47, CYP2C9 act 0.2, CYP2C9 inhib 82* and CYP2C19 activ 0.5.
